Source: PubChem BioAssay AID449746 (Sanford-Burnham Center for Chemical Genomics, 2010)
Screen size: about 2,000 compounds; about 680 (34%) were called active. Cut-off read from the data, not from the text of the source: active = inhibition mostly above about 28% (no sharp cut-off); inactive = mostly below about 22%. These entries were drawn from the full list.

Experiment: lowers stimulated NF-kB luciferase signal in 697 cells – cell-based, luminescence, single concentration, B-cell NF-kB inhibitor project, confirmation (AID 449746)
Details: 697 B-cell NF-kB luciferase, PMA/ionomycin, 16 h; at 4 µM; hits give high values

| Compound | inhibition |
| --- | --- |
| COc1cccc(-c2nc3cc(C)ccc3o2)c1 | -299% (inactive) |
| CCn1c(O)c(N=NC2=NC(=O)CS2)c2cc(C)ccc21 | 17.4% (inactive) |
| CCCCCc1ccc(-c2ccc(C(=O)O)cc2)nc1 | -165% (inactive) |
| CC(C)CC(=O)N/C(N)=N/c1nc2ccccc2s1 | -290% (inactive) |
| Cc1ccc(N/C=C/C(=O)c2ccccc2)cc1C | -12.9% (inactive) |
| CCN1/C(=C\c2ccc3ccccc3[n+]2CC)Sc2cc(C)ccc21 | 68.5% (active) |
| CCNC(=O)CCc1nc(-c2ccc(C(C)(C)C)cc2)no1 | 79.3% (active) |
| OCCN1CCN(C(=S)c2ccc(-c3ccccc3)cc2)CC1 | 47% (active) |
| CCCc1nc2c(C)cc(-c3nc4ccccc4n3C)cc2n1Cc1ccc(-c2ccccc2C(=O)O)cc1 | 28.4% (active) |
| CCOc1cccc(/C=C/c2ccc3ccccc3n2)c1OC(C)=O | -337% (inactive) |
| COc1cc(N=Cc2c(O)[nH]c3ccccc23)cc(OC)c1OC | 20.8% (inactive) |
| CNC(=O)c1ccc(NC(=O)c2cccc(C(F)(F)F)c2)cc1 | 12.7% (inactive) |
| O=C(Nc1nc2ccccc2s1)c1ccc2c(c1)OCO2 | -466% (inactive) |
| COc1ccc(/C=C2\SC(=S)N(CCC(=O)Nc3ccccn3)C2=O)cc1OC | 10.2% (inactive) |
| Cn1c(-c2ccc(C(=O)c3ccccc3)s2)nc2ccccc21 | -249% (inactive) |
| COc1ccc2nc(SCc3ccccc3)nc(C)c2c1 | -295% (inactive) |
| CC(C)CCNC(=O)c1ccc2c(Cl)c3c(nc2c1)CCC3 | -231% (inactive) |
| Cc1ccc(NC(=O)c2cc([N+](=O)[O-])ccc2Cl)c(O)c1 | 11.5% (inactive) |
| c1ccc2[nH]c(-c3nc4ccccc4[nH]3)nc2c1 | -191% (inactive) |
| Cc1ccc2cc3cc(C(=O)N4CCCCCC4)oc3nc2c1 | -242% (inactive) |
| O=C(C1CCC1)N1CCN(S(=O)(=O)c2ccc([N+](=O)[O-])cc2)CC1 | 30.8% (active) |

| Compound | inhibition |
| --- | --- |
| COc1cccc(/C=C/c2ccc3ccccc3n2)c1OC(C)=O | -459% (inactive) |
| COc1ccc(/C=N\NC(=O)c2sc(N)nc2C)cc1OC | 7.5% (inactive) |
| Cc1cc(Nc2cc(N3CCN(C)CC3)nc(Sc3ccc(NC(=O)C4CC4)cc3)n2)n[nH]1 | 27.8% (inactive) |
| CCOc1cc(C(=O)N2CCc3cc(OC)c(OC)cc3C2)ccc1OC(F)F | 43.5% (active) |
| CC(C)(C)c1ccc(Oc2ccc(N)cc2)cc1 | 17.2% (inactive) |
| C=CCn1c(C)cc(C2=NNC(=NCC)SC2)c1C | 2.7% (inactive) |
| O=C(O)COc1ccc(-c2nccc(-c3cccs3)n2)cc1 | 55% (active) |
| CCc1ccc2oc(-c3ccc(N)cc3)nc2c1 | -417% (inactive) |
| OCCCNc1nccc(-c2cc(Nc3cccc(Cl)c3)ncn2)n1 | 85.9% (active) |
| O=C(NC(Nc1nc2ccc([N+](=O)[O-])cc2s1)(C(F)(F)F)C(F)(F)F)c1ccccc1 | -31.2% (inactive) |
| COc1ccc(C2=Nc3cc(C)ccc3OC2)cc1 | -255% (inactive) |
| C=CCOc1ccc(/C=C2\SC(=S)N(CCC(=O)O)C2=O)cc1 | 54.5% (active) |
| C/C(=N\Nc1nc(Nc2ccccc2)nc(N2CCOCC2)n1)c1cccs1 | 34.2% (active) |
| C/C=C(/C)C(=O)OC1Cc2c(ccc3ccc(=O)oc23)OC1(C)C (configuration not stated) | 50.1% (active) |
| COc1ccc(-c2csc(Nc3ccccn3)n2)cc1 | -117% (inactive) |
| COc1c(C)c2c(c(O)c1C/C=C(\C)CCC(=O)O)C(=O)OC2 | -398% (inactive) |
| Cn1c(=O)n(C)c2cc(C(=O)Nc3ccc4c(c3)OCO4)ccc21 | 35.1% (active) |
| Cn1nccc1C(=O)NC1CCCc2c1cnn2-c1ccccc1F (configuration not stated) | 97.9% (active) |
| C=CCSc1nc(N)cc(=O)[nH]1 | -19.9% (inactive) |
| Cc1cc(N)n2nc(-c3ccc(C(C)(C)C)cc3)cc2n1 | -470% (inactive) |
| Cn1nccc1C(=O)NC1CCCc2c1cnn2-c1ccc(F)cc1F (configuration not stated) | 105% (active) |

| Compound | inhibition |
| --- | --- |
| COc1ccc(CNC(=O)[C@@H]2CC=C[C@@H]3CCN(C4CC4)C(=O)[C@@H]32)cc1 | 6.95% (inactive) |
| Cc1ccc(C(=O)C[n+]2cc(-c3ccccc3)n3c2CCCCC3)cc1 | 11.4% (inactive) |
| Cn1c(=O)cc(SCC(=O)N2CCCC2)c2cc(Cl)ccc21 | 38.2% (active) |
| CCCNC(=O)c1ccc(N2CCC3(CC2)CC(c2cccc(Br)c2)=NO3)c(NC(=O)c2ccco2)c1 | 16.6% (inactive) |
| CCOC(=O)c1cc2c(=O)n3ccccc3nc2n(CC(C)C)c1=NC(=O)c1c(-c2c(F)cccc2Cl)noc1C | 33% (active) |
| O=c1c2c(nc3cc(-c4cccc(Cl)c4)[nH]n13)CCCC2 | -285% (inactive) |
| COc1ccc(Nc2nc(-c3ccccc3)cs2)cc1 | -131% (inactive) |
| COC(=O)C1=C(C(=O)c2ccc(C)cc2)C(c2ccccc2)n2nnnc2N1 (configuration not stated) | 22.4% (inactive) |
| Clc1ccc2nc(CSc3ccccc3)cn2c1 | -248% (inactive) |
| CCC(=O)Nc1ccc2nn(-c3ccc(F)cc3)nc2c1 | -298% (inactive) |
| CCOc1ccc(N/C=C/C(=O)c2ccccc2)cc1 | -272% (inactive) |
| NS(=O)(=O)c1ccccc1NC(=O)c1c(O)c2ccccc2[nH]c1=O | -472% (inactive) |
| COc1cccc(NC(=O)[C@H](Cc2c[nH]c3ccccc23)NC(=O)[C@@H]2Cc3ccccc3CN2)c1 | 0.1% (inactive) |
| CC[n+]1cc(C)ccc1/C=C/c1ccc(N(C)C)cc1 | 17.4% (inactive) |
| Cc1ccc(OCc2nc3ccccc3n2C)cc1 | -216% (inactive) |
| Cc1cccc(Nc2nc(-c3ccccc3)cs2)n1 | -201% (inactive) |
| CC[C@]1(O)CC2CN(CCc3c([nH]c4ccccc34)[C@@](C(=O)OC)(c3cc4c(cc3OC)N(C=O)[C@H]3[C@@](O)(C(=O)OC)[C@H](OC(C)=O)[C@]5(CC)C=CCN6CC[C@]43[C@@H]65)C2)C1 (some centres not stated) | -337% (inactive) |
| COc1cc(/C=N/NC(=O)c2ccc(N3CCCC3=O)cc2)ccc1O | -89.1% (inactive) |
| CNc1nc(Nc2ccc(C)c(Cl)c2)nc(N)c1[N+](=O)[O-] | -231% (inactive) |
| Cc1cccc(C(=O)Nc2ccc(CC(=O)O)cc2)c1 | 21.7% (active) |
